GPR151 activ: activators of human GPR151 | Q8TDV0 | PathHunter beta-arrestin GPR151 cells, luminescence | activation, % at 11.2 µM | 650,000 tested, 1% active | AID 1508602; in the data active = activation above about 4.9%
TEAD-YAP block: TEAD-YAP interaction inhibition; HEK-TIYL cells, TEAD-Gal4/YAP UAS-luciferase luminescence; inhibition, % at 9.12 µM; 640,000 tested, 1.4% active; AID 1259422; in the data active = inhibition above about 32%
MITF primary: blocks human microphthalmia-associated transcription factor. O75030. AlphaScreen MITF homodimerization, bead proximity signal. inhibition, % at 2.6 µM. 650,000 tested, 0.91% active. AID 1259374; in the data active = inhibition above about 50%
Target sequence (O75030 whole entry, looked up): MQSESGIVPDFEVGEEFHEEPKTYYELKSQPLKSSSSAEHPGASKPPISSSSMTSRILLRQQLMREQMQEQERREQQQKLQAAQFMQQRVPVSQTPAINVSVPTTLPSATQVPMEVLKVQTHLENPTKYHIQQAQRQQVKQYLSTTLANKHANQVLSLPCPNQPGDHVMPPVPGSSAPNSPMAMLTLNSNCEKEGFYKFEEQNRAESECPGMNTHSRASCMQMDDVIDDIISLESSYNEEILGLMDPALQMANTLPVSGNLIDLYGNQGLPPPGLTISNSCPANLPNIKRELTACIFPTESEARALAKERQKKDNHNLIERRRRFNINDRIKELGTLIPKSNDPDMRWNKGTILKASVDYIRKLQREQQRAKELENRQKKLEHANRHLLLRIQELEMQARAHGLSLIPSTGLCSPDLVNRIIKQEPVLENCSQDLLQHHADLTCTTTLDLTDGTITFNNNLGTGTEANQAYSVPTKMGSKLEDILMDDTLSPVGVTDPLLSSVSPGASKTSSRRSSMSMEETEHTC
FBW7 activator: human FBW7 E3 ligase activation, primary screen | 650,000 tested, 0.13% active | normalized activity (activation), % at 26.1 µM | Q969H0 | AlphaScreen FBW7–phospho-cyclin E peptide binding, activator screen; in the data active = normalized activity above about 1.9%;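 note: purified mutant Fbw7 with reduced substrate affinity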
Numbers stand for hits; n = inactive; ! = a repeat was not active. Most compounds without a hit are left out; they make up all but 3.4% or so of the library.

SMILES | GPR151 activ | TEAD-YAP block | MITF primary | FBW7 activator
O=C(NC1CCCCC1)c1ccc(CSc2ccc(Cl)cc2)cc1 | n | n | n | n
CCc1ccc(NC(=O)C(=O)NNC(=O)c2cccc(OC)c2)cc1 | n | n | n | n
Oc1ccccc1C(Nc1ncccn1)c1ccc2cccnc2c1O (configuration not stated) | n | 34 | n | n
COc1cc(CN2CCN(C(=O)c3ccco3)CC2)cc(OC)c1OC | n | n | n | n
COc1cc(-c2nnc(SCC(=O)Nc3ccccc3C(F)(F)F)nc2-c2cc(OC)c(OC)c(OC)c2)cc(OC)c1OC | n | n | n | n
COc1cc(OC)c2c(c1)C1C=CCC1C(c1ccc(OC)c([N+](=O)[O-])c1)N2 (configuration not stated) | n | n | n | n
O=C(c1ccncc1)N1CCC(Oc2ccc(Cl)cn2)CC1 | n | n | n | n
CC1=C(C(=O)OCC(C)C)C(c2ccccc2F)C2=C(CC(c3cccs3)CC2=O)N1 (configuration not stated) | n | 33 | n | n
CC(C)(C)C(=O)Nc1ccc(C(=O)/C=C/c2ccco2)cc1 | n | 37.4 | n | n
Cc1noc(C)c1CC(=O)N1CCOc2ccc(C(O)c3ccccn3)cc2C1 (configuration not stated) | n | n | n | n
COC(=O)c1cc(CNC(=O)c2cccc3ccccc23)cc(NC(=O)Cn2cccn2)c1 | n | n | n | n
CCCCCCCCNc1nc(N2CCOCC2)nc(N2CCOCC2)n1 | n | n | n | n
CCc1c(C)sc(NC(=O)C2CC2c2ccccc2)c1C(N)=O (configuration not stated) | n | 33 | n | n
CC(NC(=O)C1CCN(Cc2ccccc2O)CC1)c1ccccc1 (configuration not stated) | n | n | n | n
CC1(C)CC2CC(C)(CN2c2ccc(N3C(=O)CCC3=O)cc2[N+](=O)[O-])C1 (configuration not stated) | n | n | n | n
COC(=O)c1ccc(CSCC(=O)c2cc(C)n(CC3CCCO3)c2C)cc1 (configuration not stated) | n | 37 | n | n
CCOC(=O)C1=C(C)N=c2s/c(=C\c3cccc(Br)c3)c(=O)n2C1c1ccc(N(C)C)cc1 (configuration not stated) | n | n | n | n
Cc1ccc(OCC(=O)N2CCN(C(=O)COc3ccc4ccccc4c3)CC2)cc1 | n | n | n | n
COc1cc(Nc2nc(Nc3cnccn3)nc3c2ncn3-c2ccsc2)cc(OC)c1OC | n | 38 | n | n
COc1cc(-c2cnc3c(NCc4ccncc4)nccn23)cc(OC)c1OC | n | n | n | n
Cc1c(C(=O)OCCOC(C)C)[nH]c2c1C(=O)CC(c1cccs1)C2 (configuration not stated) | n | 51 | n | n
O=S(=O)(Nc1ccc(Br)c2cccnc12)c1ccccc1 | n | 33 | n | n
Nc1ccc(-c2cnn3c(NCc4cccs4)ccnc23)cc1 | n | 71 | n | n
O=C(Nc1ccc(NC(=O)C2CC2)cn1)c1ccco1 | n | 48 | n | n
CCOC(=O)c1c(NC(=O)/C=C/C(N)=O)sc2c1CCCC2 | n | 43.1 | n | n
SMILES | GPR151 activ | TEAD-YAP block | MITF primary | FBW7 activator
COc1cc(C(=O)Nc2cccnc2)ccc1OCc1c(Cl)cccc1Cl | n | 39 | n | n
OCCCNc1cc(-c2ccccc2)nc(-c2ccccn2)n1 | n | 78 | n | n
O=C(COc1ccc(Cl)cc1)N1CCC2(CCC(=O)N2Cc2ccccc2F)CC1 | n | n | n | n
Cc1cc(I)ccc1NC(=O)C1CCCN1Sc1ccccc1[N+](=O)[O-] (configuration not stated) | n | n | n | n
COc1cc(OC)c2c(=O)c(-c3ccc4c(c3)OCO4)coc2c1 | n | n | n | n
CCOC(=O)c1cccc2c1NC(c1ccc(C(=O)O)cc1)C1CC=CC21 (configuration not stated) | n | n | 82.9 | n
CCc1ccc2c(c1)c(=O)c(S(=O)(=O)c1ccccc1)cn2CC | n | n | n | n
COc1ccccc1C(=O)O/N=C(\N)c1ccccn1 | n | 38 | n | n
CN(C)CCOc1cc(-c2cn[nH]c2)ccc1N | n | n | 54.0 | n
Cc1nn2c(=O)/c(=C/c3ccco3)sc2nc1=O | n | n | 77 | n
CCCCCCCc1c(O)nc(SCCN2CCOCC2)n(C(=O)c2ccccc2)c1=O | n | n | n | n
Cc1ccc(-c2cccc3cnc(NC4CCC(C(=O)N5CCCC5)CC4)nc23)cn1 (configuration not stated) | n | 45! | n | n
O=C(OCc1nc2ccccc2s1)c1ccc(O)cc1 | n | n | n | n
O=C(N/N=C/c1ccc(O)c(O)c1O)c1cccnc1 | n | n | 79 | n
CCN(CC)C(=O)C1CCCN(c2nc(N)c3ncn(-c4ccsc4)c3n2)C1 (configuration not stated) | n | 50.9 | n | n
O=C(Cn1ccc2ccccc2c1=O)NCC(=O)Nc1ccc(C(F)(F)F)cc1 | n | n | n | n
O=C(CSCc1ccccc1)NCc1ccc2c(c1)OCO2 | n | n | n | n
Cc1ccc(-n2ncc3c(NC4CCCC4)ncnc32)cc1 | n | 37 | n | n
CC1=NC(C(F)(F)F)(C(F)(F)F)N=C(N2CCCCC2)O1 | n | n | n | n
Cc1ccc(C)c(OCC(=O)O/N=C(\N)c2ccc(Br)cc2)c1 | n | n | n | n
O=C(c1ccc2c(=O)n(CCc3ccccc3)c(SCc3cccc([N+](=O)[O-])c3)nc2c1)N1CCCC1 | n | n | n | n
COc1cccc(Nc2nnc(SCC(=O)NNC(=O)C3CC3)s2)c1 | n | n | n | n
CCN1C(=O)c2cccc3c(N4CCOCC4)ccc(c23)C1=O | n | n | n | n
COc1ccc(NC(=O)c2cnc(N3CCN(c4ccccn4)CC3)c3ccccc23)cc1OC | n | 84.2 | n | n
COc1ccc(NS(=O)(=O)c2c(C)cc(C)cc2C)cc1OC | n | 45 | n | n
SMILES | GPR151 activ | TEAD-YAP block | MITF primary | FBW7 activator
CCOc1cc(C2C(C(=O)OC)=CN(Cc3ccc(Cl)cc3)C=C2C(=O)OC)ccc1O | n | n | n | n
CC(=O)Nc1ccccc1C(=O)C(=O)NC1CCCC1 | n | n | n | n
Cc1ccc(C2=NN=C(NC(=O)CSc3nnc(C)s3)SC2)cc1 | n | 55 | n | n
FC(F)(F)c1ccccc1NC(=S)N/N=C1\CC2CC=CC12 (configuration not stated) | n | 47 | n | n
CCC(=O)Nc1sc2c(c1C(N)=O)CCCC2 | n | n | n | n
CCc1c(C)sc2ncn3c(=O)n(CCN4CCCC4)nc3c12 | n | n | n | 21
Cn1cnnc1Sc1ccc([N+](=O)[O-])c2cnccc12 | n | n | n | n
OC1(c2cccnc2)CCN(Cc2cccc(F)c2)CC1 | n | n | n | n
CS/C(=C\[N+](=O)[O-])Nc1ccc(C(C)C)cc1 | n | 53.5 | n | n
COc1ccc(C(c2ccc3cccnc3c2O)N2CCOCC2)cc1 (configuration not stated) | n | 80.0 | n | n
Cc1ccc(S(=O)(=O)Nc2ccccc2C(=O)Nc2nc3c(Cl)cccc3s2)cc1 | n | 33 | n | n
CC1=C/C(=N\S(=O)(=O)c2ccc(C)cc2)C=CC1=O | n | n | 70.5 | n
Fc1ccc(-c2cc(NCCCn3ccnc3)nc(-c3ccncc3)n2)cc1 | n | n | n | n
